Screen size: about 5,500 compounds; about 2,000 (36%) were called active. Roughly 18% stayed inconclusive and do not appear here. No stated cut-off is given here; in the data, active means normalized growth mostly below about 0.91 (no sharp cut-off); inconclusive means no clear call, values can overlap the other calls; inactive means mostly above about 0.92. The list shows a part of the results.
Assay: chemical genetic growth profiling, strain panel (AID 1159580);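 further: tested at 20 µM; growth read once vehicle control cultures reached saturation at 30 °C; 1 = growth at the plate median or of vehicle wells; lower values mean less growth of the strain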
Settings: S. cerevisiae deletion strains, growth OD
[1] = locus YMR263W, strain SAP30, hits give low values
[2] = locus YNL153C, strain GIM3, hits give low values
[3] = locus YPL055C, strain LGE1, hits give low values
[4] = locus YDL101C, strain DUN1, hits give low values
[5] = locus YHR030C, strain SLT2, hits give low values

Measured: normalized growth

COc1ccc(-c2ccc(N)[n+](CCCC(=O)O)n2)cc1
inactive: locus YAL040C, strain CLN3, hits give low values 1.05 | locus YCL061C, strain MRC1 (second series), hits give low values 1 | locus YDR363W, strain ESC2, hits give low values 1.01 | locus YER002W, strain NOP16, hits give low values 0.993 | [1] 1.01 | locus YMR307W, strain GAS1, hits give low values 1.01 | [2] 1.03 | locus YNL175C, strain NOP13, hits give low values 1 | locus YNL197C, strain WHI3, hits give low values 1.01 | locus YNL224C, strain SQS1, hits give low values 1.01 | locus YOR083W, strain WHI5 (second series), hits give low values 1.02 | [3] 1.01

COc1ccc(/C(C)=N\NC2=NCCCN2)cc1
inactive: locus YAL013W, strain DEP1, hits give low values 1 | locus YBR229C, strain ROT2, hits give low values 1.01 | locus YCL061C, strain MRC1, hits give low values 1 | [4] 1.03 | locus YDR150W, strain NUM1, hits give low values 0.999 | locus YEL061C, strain CIN8, hits give low values 0.991 | locus YGR078C, strain PAC10, hits give low values 1 | [5] 0.987 | locus YHR087W, strain rtc3, hits give low values 0.993 | locus YJL187C, strain SWE1, hits give low values 1.01 | locus YJR043C, strain POL32, hits give low values 0.998 | locus YJR075W, strain HOC1, hits give low values 0.986 | locus YKL190W, strain CNB1, hits give low values 0.973 | locus YLR039C, strain RIC1, hits give low values 0.957 | locus YLR058C, strain SHM2 (second series), hits give low values 0.991 | locus YLR085C, strain ARP6, hits give low values 0.982 | locus YLR262C, strain YPT6, hits give low values 0.978 | locus YML094W, strain GIM5, hits give low values 1.08 | locus YMR219W, strain ESC1, hits give low values 0.997 | [1] 1 | [2] 1.01 | locus YNL298W, strain CLA4 (second series), hits give low values 0.966 | locus YNL322C, strain KRE1, hits give low values 1 | locus YNR030W, strain Alg12, hits give low values 0.993 | [3] 1.01 | locus YPL241C, strain CIN2, hits give low values 1.03 | locus YPR135W, strain CTF4, hits give low values 1.04

CCCCCc1ccc(-c2nc(SCC(C)=O)n[nH]2)cc1
inactive: locus YAR019C, strain CDC15, hits give low values 0.933 | locus YBL105C, strain PKC1, hits give low values 0.95 | locus YBR135W, strain CKS1, hits give low values 0.959 | locus YBR136W, strain MEC1, hits give low values 0.948 | locus YBR160W, strain CDC28, hits give low values 0.947 | locus YDL017W, strain CDC7, hits give low values 0.957 | locus YDL028C, strain MPS1, hits give low values 0.932 | [4] 0.956 | locus YDL108W, strain KIN28, hits give low values 0.949 | locus YDL132W, strain cdc53, hits give low values 0.971 | locus YDL214C, strain PRR2, hits give low values 0.835 | locus YDR052C, strain DBF4, hits give low values 0.97 | locus YDR054C, strain cdc34, hits give low values 0.922 | locus YDR226W, strain ADK1, hits give low values 0.942 | locus YDR477W, strain SNF1, hits give low values 0.773 | locus YER123W, strain YCK3, hits give low values 0.761 | locus YER133W, strain GLC7, hits give low values 0.838 | locus YFL009W, strain cdc4, hits give low values 0.926 | locus YFL029C, strain CAK1, hits give low values 0.938 | locus YFR003C, strain YPI1, hits give low values 0.96 | locus YFR019W, strain FAB1, hits give low values 0.885 | locus YFR028C, strain CDC14, hits give low values 0.962 | locus YGR040W, strain KSS1, hits give low values 0.748 | locus YGR052W, strain FMP48, hits give low values 0.734 | locus YGR092W, strain DBF2, hits give low values 0.662 | locus YHR079C, strain IRE1, hits give low values 0.636 | locus YHR082C, strain KSP1, hits give low values 0.825 | locus YHR205W, strain SCH9, hits give low values 0.799 | locus YIL147C, strain SLN1, hits give low values 0.937 | locus YJL095W, strain BCK1, hits give low values 0.658 | locus YJL128C, strain PBS2, hits give low values 0.846 | locus YJL157C, strain FAR1, hits give low values 0.85 | locus YJR016C, strain ILV3, hits give low values 0.953 | locus YJR066W, strain TOR1 (second series), hits give low values 0.73 | locus YJR066W, strain TOR1, hits give low values 0.721 | locus YKL067W, strain YNK1, hits give low values 0.831 | locus YKL193C, strain SDS22, hits give low values 0.95 | locus YKL203C, strain TOR2, hits give low values 0.875 | locus YLR133W, strain CKI1, hits give low values 0.86 | locus YLR403W, strain SFP1, hits give low values 0.829 | locus YML070W, strain DAK1, hits give low values 0.784 | locus YMR001C, strain CDC5, hits give low values 0.94 | locus YMR205C, strain PFK2 (second series), hits give low values 0.864 | locus YMR277W, strain FCP1, hits give low values 0.932 | locus YNL006W, strain LST8, hits give low values 0.947 | locus YNL020C, strain ARK1, hits give low values 0.856 | locus YNL161W, strain CBK1, hits give low values 0.958 | locus YNL183C, strain NPR1, hits give low values 0.767 | locus YNL207W, strain RIO2, hits give low values 0.947 | locus YNL222W, strain SSU72, hits give low values 0.948 | locus YNL307C, strain MCK1 (second series), hits give low values 0.826 | locus YOL078W, strain AVO1, hits give low values 0.963 | locus YOL136C, strain PFK27, hits give low values 0.82 | locus YOR061W, strain CKA2, hits give low values 0.8 | locus YOR119C, strain RIO1, hits give low values 0.779 | locus YOR231W, strain MKK1, hits give low values 0.661 | locus YOR329C, strain SCD5, hits give low values 0.949 | locus YPL031C, strain PHO85, hits give low values 0.749 | locus YPL153C, strain RAD53, hits give low values 0.688 | locus YPL204W, strain HRR25, hits give low values 0.702 | locus YPL209C, strain IPL1, hits give low values 0.96 | locus YPR025C, strain CCL1, hits give low values 0.954 | locus YPR106W, strain ISR1, hits give low values 0.928 | locus YPR111W, strain DBF20, hits give low values 0.913 | strain NNK1, hits give low values 0.934 | strain TSCII, hits give low values 0.936
active: [5] 0.565 | locus YKL048C, strain ELM1, hits give low values 0.688 | locus YKL101W, strain HSL1, hits give low values 0.714 | locus YLR113W, strain HOG1, hits give low values 0.585 | locus YPL256C, strain CLN2, hits give low values 0.6

From PubChem BioAssay AID1159580 (chemical genetic matrix, 2015)
